Bioassay records as filed in PubChem BioAssay.
HepG2 tox: counter-screen for TGF-b inhibitors: cytotoxicity in HepG2 cells. HepG2 CAGA-GFP viability, ATP luminescence, 18 h. Potency, µM (top dose mostly 46.1 µM), inactives show at the highest dose activity change, negative = cytotoxicity, most hits filed as cytotoxic. 410,000 tested, 0.76% active; also: potency is read from the fitted curve at half-maximal effect
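HepG2 CAGA-GFP cells (1000/well, DMEM with 1% FBS) received compound, then TGF-beta at 500 pg/mL final, and were incubated 18 hours at 37 degrees C. Viability was read by CellTiter-Glo luminescence. Media-only wells were set as complete cell-killing and DMSO as no toxicity.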
TDP1 inh: inhibitors of human tyrosyl-DNA phosphodiesterase TDP1; AID 485290; Potency, µM (highest dose often 130 µM), for inactives: at the top dose activity change, negative = inhibition, usual class: inhibitors; 350,000 tested, 0.28% active; recombinant TDP1, AlphaScreen DNA substrate cleavage; also: potency is read from the fitted curve at half-maximal effect; % is scaled to controls: 0 for no effect and ±100 for the full control effect; nearly all actives have a fitted effect of over 40% in size
Target sequence (Q9NUW8 whole entry, looked up): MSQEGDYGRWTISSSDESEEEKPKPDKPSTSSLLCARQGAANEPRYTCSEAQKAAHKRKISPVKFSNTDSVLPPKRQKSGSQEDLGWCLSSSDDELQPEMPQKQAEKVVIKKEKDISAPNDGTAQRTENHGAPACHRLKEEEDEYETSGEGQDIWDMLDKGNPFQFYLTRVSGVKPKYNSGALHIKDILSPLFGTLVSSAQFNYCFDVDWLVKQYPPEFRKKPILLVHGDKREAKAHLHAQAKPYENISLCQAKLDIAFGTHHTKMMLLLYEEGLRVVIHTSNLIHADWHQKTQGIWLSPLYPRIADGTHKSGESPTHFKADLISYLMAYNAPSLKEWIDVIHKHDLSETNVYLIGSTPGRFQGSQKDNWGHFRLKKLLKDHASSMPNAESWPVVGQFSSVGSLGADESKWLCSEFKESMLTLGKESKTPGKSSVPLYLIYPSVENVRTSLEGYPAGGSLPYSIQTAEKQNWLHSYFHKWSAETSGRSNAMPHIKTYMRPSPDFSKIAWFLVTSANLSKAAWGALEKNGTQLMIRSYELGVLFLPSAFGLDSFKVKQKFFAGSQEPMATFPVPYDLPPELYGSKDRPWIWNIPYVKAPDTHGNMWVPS
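Here, a 5' biotin and 3' phosphotyrosine-FITC DNA oligonucleotide reports Tdp1 activity: intact substrate bridges AlphaScreen beads, while cleavage leaves a 3' phosphate and drops signal. All incubations at room temperature.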
IL-1B inflam inh: inflammasome signaling inhibition, IL-1 beta readout; activity change, % at 57.5 µM; THP-1 LPS/ATP IL-1B secretion, AlphaLISA, 16 h; stronger effect = lower value; 360,000 tested, 4.7% active; in the data active = activity change below about -50%; inconclusive = mostly about -30% to -49%; also: % is scaled to controls: 0 for no effect and ±100 for the full control effect
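THP-1 cells pretreated 1 hr with compounds (up to 57.5 uM final), then stimulated with LPS (250 ng/mL final) plus ATP (1.25 mM final); secreted IL-1B measured by AlphaLISA after 16 hr, decreased signal indicating inhibition.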
TDP1 cell CPT: growth inhibition of DT40 Tdp1-/-;hTDP1 cells with camptothecin (screen for TDP1 inhibitors). chicken DT40 Tdp1-/-;hTDP1 cells + 20 nM CPT, ATP luminescence, 48 h. Potency, µM (highest dose often 46.2 µM), without a hit: at the top dose activity change, negative = growth inhibition, hits mostly inhibitors. 420,000 tested, 12% active. AID 686979; also: potency is read from the fitted curve at half-maximal effect; % is scaled to controls: 0 for no effect and ±100 for the full control effect; nearly all actives have a fitted effect of over 55% in size
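Chicken DT40 Tdp1-/- cells stably complemented with human TDP1 were seeded at 400 cells/well in medium containing 20 nM camptothecin, exposed to pin-transferred compounds, and grown at 37 °C for at least 48 hr. Viability was read as ATP luminescence.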
TDP1 cell noCPT: qHTS for Inhibitors of human tyrosyl-DNA phosphodiesterase 1 (TDP1): qHTS in cells in absence of CPT | 420,000 tested, 15% active | DT40 Tdp1-/- hTDP1 cells, no CPT, ATP luminescence, 48 h | Potency, µM (doses to about 46.2 µM), inactives show top-dose activity change, negative = growth inhibition, most hits filed as inhibitors; also: potency is read from the fitted curve at half-maximal effect; % is scaled to controls: 0 for no effect and ±100 for the full control effect; nearly all actives have a fitted effect of over 55% in size
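Growth of hTDP1-complemented DT40 Tdp1-knockout cells is measured by ATP luminescence after at least 48 hr compound exposure at 37 °C, with DMSO substituting for the 20 nM CPT used in the parallel screen.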
TGFb inhibitor: blocks TGF-b signaling | HepG2 CAGA-GFP TGF-b/SMAD3 reporter, GFP fluorescence, 18 h; TGF-beta stimulated, 500 pg/mL final | Potency, µM (titrated, usually from 46.1 µM), for inactives: at the highest dose activity, negative = inhibition, hits mostly inhibitors | 410,000 tested, 1.2% active | AID 588855; also: potency is read from the fitted curve at half-maximal effect; % is scaled to controls: 0 for no effect and ±100 for the full control effect; nearly all actives have a fitted effect of over 65% in size
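Read-out: total well GFP (ex488/em500-530) summed from mean per-cell fluorescence. Cells: HEPG2 CAGA-GFP, 1% FBS DMEM, 18 h at 37 degrees C with 500 pg/mL final TGF-beta. Unstimulated wells served as the full-inhibition control; stimulated DMSO wells = 0%.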
The depositor's hits bear a star; ! = not confirmed by another sample; [ ] = another dose, or the depositor's remark. Hits are enriched below; roughly 19% of the tested compounds scored in any of these assays. Unless noted, calls follow the shape of the dose curve; as a rule, active = well fitted curve in the direction sought with a large enough effect; inconclusive = small, poorly fitted or top-dose-only effect, or another doubt; inactive = no such curve, though single readings can be large; an effect the other way counts as inactive or inconclusive.

What do the screens show for `Cc1ccc(S(=O)(=O)Nc2ccc3ncccc3c2[N+](=O)[O-])cc1`?
HepG2 tox: 4%; IL-1B inflam inh: -7; TDP1 cell CPT: -5%; TDP1 cell noCPT: inconclusive; TGFb inhibitor: 0%

Results for O=[N+]([O-])/C=C/c1c(Cl)cccc1Cl ?
HepG2 tox: 10µM*; IL-1B inflam inh: -99*; TDP1 cell CPT: 0.46µM*; TDP1 cell noCPT: 1.3µM*; TGFb inhibitor: 2.8µM*

What do the screens show for `O=c1ccc2cc(OC3OC(CO)C(O)C(O)C3O)c(O)cc2o1` (stereo not drawn)?
TDP1 inh: -8%[56.1 µM]; TDP1 cell CPT: inconclusive; TDP1 cell noCPT: -2%

How did CC[n+]1c(/C=C/C=C/c2ccc(N(C)C)cc2)sc2ccccc21 do in these assays?
HepG2 tox: -15%; TDP1 inh: 3%; IL-1B inflam inh: -97*; TDP1 cell CPT: 0.0092µM*; TDP1 cell noCPT: 0.052µM*; TGFb inhibitor: inconclusive

Results for O=C(NC1CC1)c1cn(Cc2ccccc2)nc1-c1ccccc1 ?
HepG2 tox: 16%; TDP1 inh: 0%; IL-1B inflam inh: -4; TDP1 cell CPT: 12%; TDP1 cell noCPT: -16%; TGFb inhibitor: -1%

Results for COc1cc2c(cc1OC)[C@@H]1C(=O)c3ccc4oc(C(C)C)cc4c3OC1CO2 (stereo partly drawn) ?
TDP1 inh: -7%[56.1 µM]; TDP1 cell CPT: 0.65µM*; TDP1 cell noCPT: 0.29µM*

Results for CC1CN1P1(=O)OCC(C)([N+](=O)[O-])CO1 (stereo not drawn) ?
HepG2 tox: -14%; IL-1B inflam inh: 20; TDP1 cell CPT: inconclusive; TDP1 cell noCPT: inconclusive; TGFb inhibitor: -15%

How did CNc1ccc2oc(C[C@@H]3OC4(CC[C@@H]3C)O[C@H](C(C)C(=O)c3ccc[nH]3)[C@H](C)C[C@H]4C)nc2c1C(=O)O (stereo partly drawn) do in these assays?
TDP1 inh: 22%

What do the screens show for `On1ccccc1=S`?
HepG2 tox: 1µM*; IL-1B inflam inh: -107*; TDP1 cell CPT: 0.13µM*; TDP1 cell noCPT: 0.0092µM*; TGFb inhibitor: 0.28µM*

Results for CC(O)(CS(=O)(=O)c1cccc(C(F)(F)F)c1)C(=O)Nc1cccc(C(F)(F)F)c1 (stereo not drawn) ?
HepG2 tox: -19%; TDP1 inh: -2%; IL-1B inflam inh: -5; TDP1 cell CPT: inconclusive; TDP1 cell noCPT: inconclusive; TGFb inhibitor: -24%

How did COc1ccc(CNCC(=O)N2CCC3(CC2)OCCO3)cc1 do in these assays?
HepG2 tox: -1%; TDP1 inh: 2%; IL-1B inflam inh: 8; TDP1 cell CPT: 0%; TDP1 cell noCPT: -8%; TGFb inhibitor: 0%

What do the screens show for `COC(=O)C1=C(c2ccc(-c3ccccc3)c(F)c2)C[C@@H]2CC[C@H]1N2C(=O)NCCCOC(C)C`?
HepG2 tox: -46%; TDP1 inh: 0%; IL-1B inflam inh: -10; TDP1 cell CPT: 15µM*; TDP1 cell noCPT: 13µM*; TGFb inhibitor: inconclusive

Results for O=C(Nc1cccc(F)c1)N1CC2(CCNCC2)C1 ?
TDP1 cell CPT: 8.2µM*; TDP1 cell noCPT: 8.2µM*

How did N#Cc1ccc(NC(=O)CCNC(=O)c2ccco2)cc1Cl do in these assays?
HepG2 tox: 9%; TDP1 inh: 11%; IL-1B inflam inh: 2; TDP1 cell CPT: 8%; TDP1 cell noCPT: -10%; TGFb inhibitor: -3%

How did CCCCn1c(=O)c(C(=O)Nc2nc3ccccc3[nH]2)c(O)c2ccccc21 do in these assays?
TDP1 inh: 12%

What do the screens show for `C=CCN1CC[C@]23c4c5ccc(O)c4O[C@@H]2/C(=N/N=C2\CC[C@@]4(O)C6Cc7ccc(O)c8c7[C@@]4(CCN6CC=C)[C@@H]2O8)CC[C@@]3(O)C1C5`?
TDP1 inh: 10%[56.1 µM]

Results for O=C(Nc1cccc(C(F)(F)F)c1)C1CCCN1S(=O)(=O)c1cccc2nsnc12 (stereo not drawn) ?
HepG2 tox: -13%; TDP1 inh: 7%; TDP1 cell CPT: 18µM*; TDP1 cell noCPT: inconclusive; TGFb inhibitor: inconclusive

Results for Cc1ccc2c(c1)C=CC(C#N)N2C(=O)Oc1ccccc1 (stereo not drawn) ?
HepG2 tox: 8%; IL-1B inflam inh: inconclusive; TDP1 cell CPT: 18µM*; TDP1 cell noCPT: 16µM*; TGFb inhibitor: -2%

How did O=C(Oc1ccc2ccc(OC(=O)N3CCOCC3)cc2c1)N1CCOCC1 do in these assays?
HepG2 tox: 2%; TDP1 inh: -6%; IL-1B inflam inh: 0; TDP1 cell CPT: -8%; TDP1 cell noCPT: -10%; TGFb inhibitor: 3%

Results for Nc1cccc2c(N)cccc12 ?
TDP1 inh: 18%; TDP1 cell CPT: 22µM*; TDP1 cell noCPT: 24µM*

Results for CC1(C)CC(CCNCc2ccc3c(c2)OCO3)(Cc2ccccc2)CCO1 (stereo not drawn) ?
HepG2 tox: -27%; TDP1 inh: -1%; IL-1B inflam inh: -96*; TDP1 cell CPT: inconclusive; TDP1 cell noCPT: 18µM*; TGFb inhibitor: 8%

How did CCN(CC)CCSc1nc2ccccc2c(=O)n1-c1ccc(Cl)cc1 do in these assays?
HepG2 tox: -29%; TDP1 inh: -3%[12.3 µM]; TDP1 cell CPT: 7.3µM*; TDP1 cell noCPT: 21µM*; TGFb inhibitor: -25%

How did Clc1cccc2ccccc12 do in these assays?
TDP1 inh: 11%

What do the screens show for `COC(=O)C(Cc1ccc(N(CCCl)CCCl)cc1)N=Cc1ccccc1O` (stereo not drawn)?
HepG2 tox: -52%; TDP1 inh: 3%; IL-1B inflam inh: -97*; TDP1 cell CPT: 0.12µM*; TDP1 cell noCPT: 0.082µM*; TGFb inhibitor: inconclusive

What do the screens show for `COC(=O)N1CCC2(CCCN(C)C2)CC1`?
TDP1 cell CPT: 27%; TDP1 cell noCPT: -20%
